# This is a sample that favours compounds with a hit; in the whole collection about 4.1% have one here.
# DAX1 inh-1: inhibitors of DAX1 repression of SF-1 activated StAR promoter. HEK293T StAR-luciferase reporter, SF-1/DAX-1 repression relief. inhibition, % at 6.8 µM. 370,000 compounds, 1.1% hits. AID 652010;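 active means inhibition above the mean over all tested compounds plus 3 SD, cut at about 3.6% in these data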;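 further: 0% = DAX-1 cells with DMSO and 100% = cells lacking DAX-1 with DMSO; higher inhibition means more luminescence from relief of DAX-1 repression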
# hgDAF12 agonist: hgDAF-12 agonism, primary luciferase screen; HEK293 GAL4-hgDAF12 UAS-luciferase reporter, agonist luminescence; normalized to butyrate control; activation, % at 6.8 µM; 370,000 compounds, 1.8% hits; AID 687014;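 active means activation above a cutoff set at the mean of all screened compounds plus 3 SD, cut at about 10% in these data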;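 further: 0% = DMSO wells and 100% = sodium butyrate wells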
# DAX1 inh-2: inhibits human nuclear receptor DAX1; P51843; HEK293 Gal4-DAX1 luciferase reporter, luminescence; inhibition, % at 6.75 µM; 340,000 compounds, 0.99% hits;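 active means inhibition above the mean over all tested compounds plus 3 SD, cut at about 4.2% in these data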;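 further: 0% = DAX1-transfected cells with DMSO and 100% = empty-vector control cells with DMSO; inhibition shows as a rise in luminescence from relieved DAX1 repression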
# ssDAF12 agonist: S. stercoralis DAF-12 activation, primary screen. HEK293 ssDAF-12/GRIP1 lit1-tk-luc reporter, luminescence; % of 3 µM dafachronic acid response. activation, % at 6.8 µM. 370,000 compounds, 1% hits;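 active means activation above the mean over all tested compounds plus 3 SD, cut at about 0.9% in these data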;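 further: 0% = DMSO-only wells and 100% = 3 µM delta7-dafachronic acid wells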
# hcDAF12 agonist: activators of H. contortus DAF-12 nuclear receptor; HEK293 hcDAF-12 lit1-tk-luc reporter, luminescence; 0% DMSO, 100% Δ7-dafachronic acid; activation, % at 6.8 µM; 370,000 compounds, 1.4% hits;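 active means activation above the mean of all tested compounds plus 3 SD, cut at about 5.5% in these data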;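 further: 100% = response to 3 µM Δ7-dafachronic acid high control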
# DAX1 inh confirm: NR0B1 (human) inhibition, confirmation; inhibition, % at 6.8 µM; shares compounds with DAX1 inh-1; HEK293T StAR-promoter luciferase reporter, SF-1/DAX-1 repression; 2,400 compounds, 87% hits;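 active means inhibition above the average of every tested compound plus 3 SD, cut at about 3.8% in these data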;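 further: 0% = DAX-1 cells with DMSO and 100% = no DAX-1 control cells with DMSO; active compounds raise luminescence by relieving repression of the StAR reporter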
# SF1 mutant ctr: counter-screen for DAX1 inhibitors: nonselective inhibitors with SF-1 AF2 mutant | shares compounds with DAX1 inh-1 | HEK293 StAR-luciferase, luminescence | inhibition, % at 6.8 µM | 2,400 compounds, 78% hits | AID 652136;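 active means inhibition above the mean of all tested compounds plus 3 SD, cut at about 3% in these data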;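 further: 0% = DAX-1 transfected cells with DMSO and 100% = cells without DAX-1 with DMSO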
# LXRb hcDAF ctr: activates human LXR-beta, counter-screen for hcDAF-12 agonists | shares compounds with hcDAF12 agonist | HEK293 Gal4-LXR tk-luc reporter, luminescence, 24 h; normalized: DMSO 0%, positive control 100% | activation, % at 6.8 µM | 3,400 tested, under 10 active | AID 743027;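 active means mean percent activation of the reporter above a cutoff set as the average over tested compounds plus their standard deviation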
# Target sequence (P55055 whole entry, looked up, the tested form may be a part): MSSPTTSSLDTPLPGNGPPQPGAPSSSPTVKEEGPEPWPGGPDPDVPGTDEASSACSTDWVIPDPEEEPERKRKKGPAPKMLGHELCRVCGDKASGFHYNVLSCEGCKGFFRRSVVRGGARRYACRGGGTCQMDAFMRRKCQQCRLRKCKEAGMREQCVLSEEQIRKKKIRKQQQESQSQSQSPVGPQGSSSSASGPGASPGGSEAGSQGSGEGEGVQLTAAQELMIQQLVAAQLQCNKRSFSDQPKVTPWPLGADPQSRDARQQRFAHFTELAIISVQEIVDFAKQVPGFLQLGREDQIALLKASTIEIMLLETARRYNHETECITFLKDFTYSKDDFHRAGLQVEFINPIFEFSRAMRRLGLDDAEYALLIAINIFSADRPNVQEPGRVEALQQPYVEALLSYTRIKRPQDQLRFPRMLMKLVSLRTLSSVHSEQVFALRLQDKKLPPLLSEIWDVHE
# hcDAF12 ag: hcDAF-12 agonism, confirmation assay. HEK293 hcDAF-12 lit1-tk-luc reporter, luminescence; % of Δ7-dafachronic acid response. activation, % at 6.8 µM. 3,400 compounds, 61% hits. shares compounds with hcDAF12 agonist;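 active means mean activation across triplicate tests above the threshold derived from the earlier primary screen, cut at about 5.5% in these data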;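 further: 0% = DMSO only wells and 100% = 3 µM Δ7-dafachronic acid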
# An asterisk follows results filed as active; . = no result shown.
SMILES,DAX1 inh-1,hgDAF12 agonist,DAX1 inh-2,ssDAF12 agonist,hcDAF12 agonist,DAX1 inh confirm,SF1 mutant ctr,others
CCCCc1ccc(-c2nn[nH]n2)nc1,0,2,-1,-1,0,.,.,
Cc1c(NC(=O)c2ccc(-c3ccccc3)cc2)cccc1C(=O)O,6.6*,27*,-6,1,11*,15*,7.7*,LXRb hcDAF ctr=2;hcDAF12 ag=13*
COc1ccc(C2CC(=O)C(c3ccccc3C)=CN2Cc2ccccc2)cc1 (stereo unspecified),1,-3,.,-1,-3,.,.,
Cc1ccc(NC(=O)c2sc3ccccc3c2Cl)nc1,5.1*,20*,3,1,10*,11*,3.1*,LXRb hcDAF ctr=2;hcDAF12 ag=18*
O=C(NP(=O)(N1CCOCC1)N1CCOCC1)C1=C(N2CCOCC2)/C(=C\c2ccccc2)CC1,0,-2,-1,-1,2,.,.,
Cc1ccsc1/C=N/Nc1nc2ccccc2s1,7.1*,20*,3,5.5*,21*,16*,13*,LXRb hcDAF ctr=2;hcDAF12 ag=23*
Cc1ccc2nc(N3C(=O)C(O)=C(C(=O)c4ccco4)C3c3cccs3)sc2c1 (stereo unspecified),5.3*,13*,1,1,9.1*,5.9*,1,LXRb hcDAF ctr=0;hcDAF12 ag=3
O=C(NC(=S)Nc1cccc(NC(=S)NC(=O)c2ccccc2)c1)c1ccccc1,-1,4,-2,0,5,.,.,
O=C(Nc1ccc2c(c1)CCC2)c1ccc(F)cc1,5.7*,20*,0,1,6.7*,13*,5.4*,LXRb hcDAF ctr=2;hcDAF12 ag=6.6*
C/C(=N\NC(=O)c1ccc2c(c1)OCO2)c1ccc2c(c1)OCO2,0,4,2,-1,0,.,.,
CC(CCN1CCC(C(O)(c2ccccc2)c2ccccc2)CC1)Oc1cc(F)cc(F)c1 (stereo unspecified),-2,1,.,0,1,.,.,
N#Cc1ccc(/C=C(\C(=O)C(=O)O)c2ccc3ccccc3n2)cc1,6.8*,15*,6.0*,1.2*,10*,8.2*,4.4*,LXRb hcDAF ctr=1;hcDAF12 ag=8.9*
Cc1cccc(N/C=C/C(=O)c2cccs2)c1C,6.3*,13*,0,2.9*,15*,14*,7.3*,LXRb hcDAF ctr=2;hcDAF12 ag=21*
Cc1ccc2nc(CSc3nc(C)ccc3C#N)[nH]c2c1,6.0*,18*,0,1.4*,19*,16*,6.2*,LXRb hcDAF ctr=2;hcDAF12 ag=26*
COC(=O)C1=C(C)N(C)C(=NCc2ccc3c(c2)OCO3)NC1c1ccccc1 (stereo unspecified),0,1,.,-1,1,.,.,
C[N+]1=C(N)N[C@@]2(C=C3CCCCC3n3c(=O)n(-c4ccccc4)c(=O)n32)C1 (stereo partly specified),-1,-2,.,-1,-1,.,.,
Cc1nc2ccc(NC(=O)c3ccc4ccccc4n3)cc2s1,1,3,1,-1,3,.,.,
COc1ccccc1NC(CC(=O)c1ccccc1)C(=O)OCC(=O)c1ccc(Br)cc1 (stereo unspecified),7.8*,23*,0,2.1*,20*,8.9*,-1,LXRb hcDAF ctr=2;hcDAF12 ag=21*
COC(=O)c1cc2c(c3c4cc(OC)ccc4n(S(=O)(=O)c4ccccc4)c13)C(=O)N(Cc1ccc(C(F)(F)F)cc1)C2,0,1,.,-1,3,.,.,
Oc1cccc(/C=N/Nc2cccc3cccnc23)c1,5.7*,23*,3,3.7*,21*,20*,10*,LXRb hcDAF ctr=2;hcDAF12 ag=25*
Cc1cs/c(=N/C(=S)Nc2ccccc2)n1C,5.6*,13*,3,0.9*,2,12*,5.8*,
CCOC(=O)c1ccc(NC(=O)c2nc[nH]c2C(=O)N(C)CCO)cc1,0,-1,0,-1,-2,.,.,
C/C(=N\Nc1cccc2cccnc12)c1ccccc1O,5.6*,25*,9.6*,4.2*,25*,14*,4.3*,LXRb hcDAF ctr=3;hcDAF12 ag=20*
C[C@H]1CCCN1c1ccc2c(c1)O[C@H]1CCN(C1)S2(=O)=O,-2,0,.,-1,-3,.,.,
O=C(Nc1ccc(N2CCCC2)cc1)c1cccc(F)c1,4.6*,11*,3,0,8.8*,10*,2,LXRb hcDAF ctr=1;hcDAF12 ag=5.7*
SMILES,DAX1 inh-1,hgDAF12 agonist,DAX1 inh-2,ssDAF12 agonist,hcDAF12 agonist,DAX1 inh confirm,SF1 mutant ctr,others
O=C(c1ccc(CS(=O)(=O)c2ccc(Br)cc2)o1)N1CCN(c2ccccn2)CC1,-1,-1,-3,-1,-1,.,.,
COc1cccc(-c2nc3n(n2)CCc2ccccc2-3)c1,8.3*,20*,4.3*,2.0*,17*,7.5*,4.1*,LXRb hcDAF ctr=1;hcDAF12 ag=16*
Brc1ccc(-c2nn3c(-c4ccccc4)nnc3s2)cc1,0,-2,.,-1,-3,.,.,
O=C1N/C(=N/O)S/C1=C/c1cccnc1,1,-2,3,-2,0,.,.,
Cc1ccc(S(=O)(=O)c2nc(Nc3ccccc3N3CCOCC3)sc2Cl)cc1,0,-2,0,-2,-2,.,.,
O=C(Nc1ccc(F)cc1)OCCN1C(=O)CCC12CCC(c1ccccc1)CC2 (stereo unspecified),0,-4,.,-1,-1,.,.,
Cc1cc(C)nc(SCc2csc(-c3ccccc3)n2)n1,5.2*,11*,3,0,5,12*,6.3*,
Cc1cc2oc(C(=O)Nc3nonc3C)c(C)c2cc1C,7.8*,8,2,-1,4,13*,7.2*,
COc1ccc(NC(=O)c2[nH]c(C)c(C(C)=O)c2C)cc1,4.7*,11*,0,1.7*,11*,6.5*,6.8*,LXRb hcDAF ctr=1;hcDAF12 ag=10*
O=C(NCc1ccccc1)c1nc2ccccc2s1,-1,2,1,-2,1,.,.,
COc1ccc(/C=N/Nc2nc3ccccc3s2)cc1O,8.6*,20*,-3,3.2*,18*,21*,8.1*,LXRb hcDAF ctr=2;hcDAF12 ag=19*
Fc1ccc(/C=N/NC2=Nc3cccc4cccc2c34)cc1,5.2*,22*,3,2.2*,15*,10*,8.4*,LXRb hcDAF ctr=1;hcDAF12 ag=11*
O=C(Nc1ccccn1)c1sc2cccc(F)c2c1Cl,8.4*,19*,3,1.1*,14*,8.5*,3,LXRb hcDAF ctr=2;hcDAF12 ag=18*
Cc1ccc(Cc2c(-c3ccco3)nc3c4ccccc4ccn23)cc1,-2,-9,.,0,3,.,.,
CN(C)S(=O)(=O)c1ccc(C(=O)NCC2(N3CCCCC3)CCCCC2)cc1,6.0*,-1,1,-1,1,8.5*,3.3*,

# Source: PubChem
